Data on 15 compounds can be found in PubChem BioAssay (NCI).

The panel holds about 83,000 compounds, 20% with a hit somewhere; the sample as a whole holds those more often.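 Each cell line was grown in a 96-well plate and treated with one concentration of compound for 48 hours. Values below 10 were considered active.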 Calls of active or inactive are those of the source.

For this assay, the system named is DU-145 prostate. Put plainly: NCI-60 one-dose screen, 48 h (100 = growth as untreated, 0 = no growth, -100 = all killed). The conditions noted are these: 10 µM unless noted.
Consider `COc1ccc(/C=C(/C(=O)N2CCCCC2)c2cc(OC)c(OC)c(OC)c2)cc1`, for which the growth is 9.17% (active).

Regarding `COc1ccc(OC)c(Cn2cc3c(c2)-c2oncc2CC3)c1`, the growth is 52% (inactive). Next, `COc1ccc(CN2C(=O)/C(=C\C(=O)c3ccc(OCCN4CCCCC4)cc3)c3ccccc32)cc1`: 66% (inactive). On to `COc1ccc(/C=C2\SC(=O)N(Cc3cc(=O)oc4ccc(OC)cc34)C2=O)cc1`, for which the growth was 91.3% (inactive). The figure for `O=c1oc2ccc3ccccc3c2cc1-c1ccnc2[nH]c(=S)[nH]c(=O)c12` is 106% (inactive); for `O=C(O)c1occ(Cl)c1Cl` it is 114% (inactive); for `COc1ccc(Cn2cc3c(c2-c2ccccc2)CCc2cnoc2-3)cc1OC` it is 21.3% (inactive). Next, `CCCCN(CCCC)CC(O)CN(CC)CC` (stereo not given): 113% (inactive); `O=C(/C=C/c1c[nH]c2ccccc12)c1cc2ccccc2o1`: 95.6% (inactive). Next, `COc1ccc2sc(-n3nc4nc5n(c(=O)c4c3N)-c3ccccc3Sc3ccccc3-5)nc2c1`: 99.7% (inactive); `CCOC(=O)NNc1[nH]c(-c2ccc(OC)cc2)cc1C#N`: 108% (inactive); `COc1ccc(-c2cn3ccnc3c(-c3ccc4ncn(C5CCCCC5)c4c3)n2)cc1`: 18.2% (inactive).

`CCOC(=O)C1=NN(c2ccccc2)C2=NC(=O)/C(=C\c3cn(-c4ccccc4)nc3-c3cc4ccccc4o3)C(=O)N12`: the growth was 109% (inactive). Regarding `O=C(/C=C1\C(=O)N(Cc2ccc([N+](=O)[O-])cc2)c2ccccc21)c1ccc(OCCN2CCCCC2)cc1`, the growth was -35.3% (active). The figure for `NNC(=S)N1N=C(c2cc3ccccc3o2)CC1c1c[nH]c2ccccc12` (stereo not given) is 50.9% (inactive).
